Laboratory results taken from PubChem BioAssay (NCATS).
Results filed as inconclusive are left out. A number with no mark means an inactive call. Activity calls are given as the source filed them. The call rests on the fitted dose curve; in most records, active means well fitted cell-killing curve with a large enough effect; inconclusive means small, poorly fitted or top-dose-only effect, or effect the other way; inactive means no such curve, though single readings can be large or run the other way.

assay: qHTS of pediatric cancer cell lines to identify multiple opportunities for drug repurposing: Confirmatory screen for NB1643 cells (AID 1347109); settings: NB1643 neuroblastoma cell viability; series mostly up to 45.9 µM; activity change, negative = cytotoxic: at the top concentration; further: nearly all actives have a fitted effect of over 45% in size
Source text: Drug repurposing or repositioning has been offered as a strategy for drug development in oncology programs. This approach has special potential for childhood cancers and other rare or orphan diseases, where the expected return on new drug development has been a disincentive to pharmaceuticals.
In this project we exploit the poly-pharmacology of drugs to discover new indications via phenotypic screening of a panel of 19 well-characterized cell lines derived from solid tumors seen in children and adolescents. The goal is to identify approved drugs with previously unrecognized anticancer properties that has the potential to reveal new mechanisms and biological processes involved in carcinogenesis or drug resistance. We employed a titration-based paradigm (quantitative high-throughput screening or qHTS), where all compounds were tested at multiple concentrations for their effect on cell viability. Concentration-response curves (CRCs) were derived directly from the primary screen, and both potency and efficacy values were used to identify compounds with robust bioactivity profiles. We screened the NIH Chemical Genomics Center (NCGC) Pharmaceutical Collection (NPC) and Mechanism Interrogation Plate (MIPE) small molecule collections of approved and investigational compounds against these cell lines; and measured metabolically active cells after 48 hours of compound treatment as a proxy for cell viability.
Assay Submitter: Nathalia J. Martinez, National Center for Advancing Translational Sciences, National Institutes of Health, Rockville, MD, USA; email: natalia.martinez@nih.gov
[1] Shen, M et al. Quantitative high-throughput phenotypic screening of pediatric cancer cell lines identifies multiple opportunities for drug repurposing. Oncotarget 2017 Dec 19;9(4):4758-4772. PMID 29435139.
The cells were obtained from University of North Carolina (UNC), Pediatric Preclinical Testing Program (PPT), and Coriell Institute (CI).
qHTS cell viability assay:
Cells were assayed in growth media at a density of 500-1,000 cells/well. Five microliters of cells were dispensed into 1,536-well, white, solid-bottom, TC-treated plates (Greiner Bio One) using a multidrop dispenser and incubated at 37 degrees C, 5% CO2, under a humidified atmosphere for 5 hours. Twenty-three nanoliters of compounds and controls (neutral control DMSO or positive control bortezomib at final concentration of 2.3 µM) were subsequently transferred by Kalypsys pintool. For primary screens, the MIPE collection was tested at 11-point dilutions (final concentrations range from 0.78 nM to 46 µM) and the NPC collection at 8-point dilutions (final concentrations range from 0.59 nM to 46 µM). Compounds tested in follow-up screens were assayed at 11-point dilutions. Cells were incubated for 48 hours, followed by addition of 3 µL of CellTiter-Glo (Promega). After a 15 min incubation at room temperature, samples were analyzed for luminescence intensity using a ViewLux High-throughput CCD imager equipped with clear filters.
Potency means the concentration at half of the fitted maximal effect.

SMILES	Potency	activity change, negative = cytotoxic
C[C@H]1CCCC=CC2C[C@H](O)C[C@@H]2[C@H](O)C=CC(=O)O1 (some centres not stated)	0.131 µM (active)	–
CC1=C(O)C(=O)C=C2C1=CC=C1[C@@]2(C)CC[C@@]2(C)[C@@H]3C[C@](C)(C(=O)O)CC[C@]3(C)CC[C@]12C	2.08 µM (active)	–
O=C(Nc1ccncc1)C(=O)c1cn(Cc2ccc(Cl)cc2)c2ccccc12	0.465 µM (active)	–
CCC(=O)OC1CCC2C3CCC4=CC(=O)CC[C@@]4(C)C3CC[C@]12C (some centres not stated)	–	-8.81%
C[C@@H]1O[C@@H](O[C@@H]2C=C3CC[C@@H]4[C@@H](CC[C@]5(C)[C@H](c6ccc(=O)oc6)CC[C@@]45O)[C@@]3(C)CC2)[C@H](O)[C@H](O)[C@H]1O	0.0827 µM (active)	–
CO[C@H]1CCC(O[C@H]2C[C@H]([C@]3(C)CC[C@]4(C[C@H](O)[C@@H](C)[C@@H]([C@@H](C)C=C(C)C(=O)[C@H](C)C[C@H](C)C(=O)O)O4)O3)O[C@]3(O[C@@H]([C@H]4O[C@@](O)(CO)[C@H](C)C[C@H]4C)C[C@H]3C)[C@H]2C)O[C@H]1C (some centres not stated)	2.93 µM (active)	–
CC(C)(C)C(O)C(Oc1ccc(Cl)cc1)n1cncn1 (configuration not stated)	–	-2.72% [at 95.5 µM]
Cc1[nH]nc2ccc(-c3cncc(OC[C@@H](N)Cc4c[nH]c5ccccc45)c3)cc12	0.737 µM (active)	–
Cc1ccccc1-n1c(Cn2ncc3c(N)ncnc32)nc2cccc(C)c2c1=O	0.522 µM (active)	–
Cc1c(C(=O)Nc2cccc(C(F)(F)F)c2)cc(-c2ccccc2)n1CCCN1CCOCC1	42.7 µM (active)	–
O=c1[nH]c2ccc(Cl)cc2c(N[C@@H]2CN3CCC2CC3)c1-c1nc2ccccc2[nH]1	1.31 µM (active)	–
C=CCON=C(C[C@H]1O[C@@H]2O[C@]3(C)CC[C@@H]4[C@H](C)CC[C@@H]([C@H]1C)[C@@]24OO3)[C@H]1O[C@@H]2O[C@]3(C)CC[C@H]4[C@H](C)CC[C@@H]([C@@H]1C)[C@@]24OO3	0.414 µM (active)	–
Cc1ccccc1-n1c(Cn2cnc3c(N)ncnc32)nc2cccc(C)c2c1=O	–	-8.89%
CC(=O)[O][Hg][c]1ccccc1	1.47 µM (active)	–
C[C@@H]1CC[C@@]2(OC1)O[C@H]1C[C@H]3[C@@H]4CC=C5C[C@@H](O[C@@H]6O[C@H](CO)[C@@H](O[C@@H]7O[C@@H](C)[C@H](O)[C@@H](O)[C@@H]7O)[C@H](O)[C@@H]6O[C@@H]6O[C@@H](C)[C@H](O)[C@@H](O)[C@@H]6O)CC[C@]5(C)[C@@H]4CC[C@]3(C)[C@@H]1[C@H]2C	4.14 µM (active)	–
COc1cc2cc(c1Cl)N(C)C(=O)C[C@H](OC(=O)C(C)C)[C@]1(C)O[C@H]1[C@H](C)[C@@H]1C[C@@](O)(NC(=O)O1)[C@H](OC)C=CC=C(C)C2	65.7 µM (active)	–
CS(=O)(=O)c1ccc(C(=O)C2C(=O)CCCC2=O)c([N+](=O)[O-])c1	–	10.4% [at 95.5 µM]
O=C(N[C@H]1CN2CCC1CC2)c1ccc(Cl)cc1	16.5 µM (active)	–
CC[C@@]1(O)C(=O)OCc2c1cc1n(c2=O)Cc2cc3ccccc3nc2-1	0.131 µM (active)	–
CC(C)N[C@@H]1CCn2c(=O)[nH]c3cccc(c32)[C@@H]1O	–	5.68%
CC[C@@H]1[C@@H](C)O[C@@](O)([C@@H](C)[C@H](O)[C@H](C)[C@H]2OC(=O)C=CC=C[C@@H](C)[C@@H]([C@@H](C)[C@@H](O)[C@H](C)[C@@]3(O)C[C@H](O[C@H]4C[C@H](O)[C@H](O)[C@H](C)O4)[C@H](CC)[C@@H](C)O3)OC(=O)C=CC=C[C@@H]2C)C[C@H]1O[C@H]1C[C@H](O)[C@H](O)[C@H](C)O1	–	10.4%
CC=C(C)C(=O)O[C@H]1C(C)=C2[C@@H]3OC(=O)[C@@](C)(O)[C@@]3(O)[C@@H](OC(=O)CCC)C[C@](C)(OC(C)=O)[C@@H]2[C@@H]1OC(=O)CCCCCCC	–	-0.415%
C[C@]12Cc3cn[nH]c3C[C@@H]1CC[C@@H]1[C@H]2CC[C@@]2(C)[C@H]1CC[C@]2(C)O	–	-18.2%
CCCN1CCO[C@@H]2c3cc(O)ccc3OC[C@@H]21	–	-0.654%
O=C1C(I)=CC(=C(c2cc(I)c(O)c(I)c2)c2ccccc2C(=O)O)C=C1I	–	-2.53%
C[C@@]12OC(=O)[C@]1([C@@H](O)[C@@H]1C=CCCC1)NC(=O)[C@H]2CCCl	1.04 µM (active)	–
CC(C)(O)C=CC(=O)[C@](C)(O)[C@H]1[C@H](O)C[C@]2(C)[C@@H]3CC=C4[C@@H](C=C(O)C(=O)C4(C)C)[C@]3(C)C(=O)C[C@@]12C	0.117 µM (active)	–
